Measurements taken from PubChem BioAssay AID720646 (Broad Institute, 2013).
Among all 1,000 compounds or so, about 25 (2%) were called active.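 Rule for the calls: active = fitted rise in melting shift crosses a set limit at or below the top valid dose tested; inconclusive = flat fit at mid-level activity, or a poor quality fit; inactive = the rest.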 The list is a sample of the results.

target: Fibroblast growth factor 22 (Homo sapiens) (UniProt Q9HCT0); assay: binders of human FGF22 protein, dose response, FGF22 synaptogenesis inhibitor project, biophysical, thermal shift, cherry-pick retest (AID 720646); settings: recombinant FGF22 thermal shift, SYPRO orange fluorescence; series mostly up to 38 µM
Sequence (Q9HCT0 whole entry, looked up): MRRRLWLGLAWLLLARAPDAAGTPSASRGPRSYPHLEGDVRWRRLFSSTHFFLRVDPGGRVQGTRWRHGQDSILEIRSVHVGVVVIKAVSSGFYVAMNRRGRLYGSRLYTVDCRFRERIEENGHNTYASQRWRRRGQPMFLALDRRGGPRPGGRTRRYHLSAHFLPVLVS

Question: How did the outcome turn out when O=C(N/N=C/c1ccc(OCc2ccccc2)cc1)c1ccc(O)cc1 was run?
Answer: inactive

Question: With CN1C(=O)c2cc(NC(=O)c3cccc(F)c3)ccc2OC[C@@H]2O[C@H](CC(=O)N3CCc4ccccc4C3)CC[C@@H]21 as the compound, how does the outcome read?
Answer: inactive

Question: How did the outcome turn out when CNC[C@@H]1Oc2ccc(NC(=O)C3CCCCC3)cc2C(=O)N([C@@H](C)CO)C[C@H]1C was run?
Answer: inactive

Question: How did the outcome turn out when O=C(c1ccccc1F)N1CC(=O)N2[C@H](C1)[C@H](c1ccc(-c3ccc(F)cc3)cc1)[C@@H]2CO was run?
Answer: inactive

Question: Which outcome does the source give for CCCCN1CC(N2CCN(Cc3cccc(C)c3)CC2)CS1(=O)=O (stereo unspecified) here?
Answer: inactive

Question: How did the outcome turn out when O=C(Cc1cccnc1)N[C@H]1CC[C@H](CCn2cc(-c3ccccc3F)nn2)O[C@H]1CO was run?
Answer: inactive

Question: For CC(=O)NC[C@@H]1[C@@H](c2ccccc2)[C@@H](CO)N1C(=O)Cc1cccnc1, which outcome is on record?
Answer: inactive

Question: O=S(=O)(ON(c1ccccc1)S(=O)(=O)c1ccccc1)c1ccccc1 was tested. Which outcome did it give?
Answer: inactive

Question: O=C1C=CCCN1C(=O)/C=C/c1ccc(F)cc1 was tested. Which outcome did it give?
Answer: inactive

Question: For CC(=O)N1c2ccc(S(=O)(=O)N3CCC(C(=O)NCc4ccc(F)cc4)CC3)cc2CC1C (stereo unspecified), which outcome is on record?
Answer: inactive

Question: CCCOc1ccc(NC(=O)CC2C(=O)N(C)C(=S)N2Cc2ccc3c(c2)OCO3)cc1 (stereo unspecified) was tested. Which outcome did it give?
Answer: inactive

Question: Cc1cccc(S(=O)(=O)N2C[C@@H](O)COC[C@H]3O[C@H](CC(=O)Nc4ccc(-c5ccccc5)cc4)CC[C@@H]32)c1 was tested. Which outcome did it give?
Answer: inactive

Question: Which outcome does the source give for Cc1c(CCO)sc[n+]1CC(=O)OC12CC3CC(CC(C3)C1)C2 here?
Answer: inactive

Question: COc1cc(NC(=O)c2ccc3c(c2)OCO3)ccc1NC(=O)c1cccs1 was tested. Which outcome did it give?
Answer: inactive

Question: Which outcome does the source give for O=C(N[C@@H]1C=C[C@H](CC(=O)N2CCCCC2)O[C@H]1CO)c1cccc(F)c1 here?
Answer: inactive

Question: With CS(=O)(=O)c1ccc2nc(NC(=O)c3ccc(Cl)nc3)sc2c1 as the compound, how does the outcome read?
Answer: inactive

Question: With CC(=O)Nc1ccc(S(=O)(=O)N(CCc2ccccc2)CC(=O)N/N=C/c2ccc(C(=O)O)cc2)cc1 as the compound, how does the outcome read?
Answer: inactive

Question: COCCN(C(=O)C(C)C)c1nnc(-c2ccc(C(C)(C)C)cc2)s1 was tested. Which outcome did it give?
Answer: inactive

Question: Cc1ccc(NC(=O)Nc2cccnc2)cc1 was tested. Which outcome did it give?
Answer: inactive

Question: With CN1C(=O)c2cccc3c(N)ccc(c23)C1=O as the compound, how does the outcome read?
Answer: inactive

Question: Which outcome does the source give for O=C(N/N=C/c1ccc([N+](=O)[O-])cc1)c1c[nH]c2ccccc12 here?
Answer: inactive

Question: With O=C(Nc1ccccc1F)N1[C@H](CO)[C@H]2c3ccccc3NC[C@H]21 as the compound, how does the outcome read?
Answer: inactive

Question: With C[C@@H]1CN([C@@H](C)CO)S(=O)(=O)c2ccc(-c3ccncc3)cc2O[C@@H]1CN(C)C(=O)Nc1ccc(F)cc1 as the compound, how does the outcome read?
Answer: inactive

Question: Which outcome does the source give for O=C(NN1C(=O)C2C3C=CC(O3)C2C1=O)c1ccccc1 (stereo unspecified) here?
Answer: inactive

Question: How did the outcome turn out when COc1ccccc1C(=O)NNC(=O)c1ccc(NC(=O)c2ccccc2)cc1 was run?
Answer: inactive

Question: How did the outcome turn out when NS(=O)(=O)c1cccc(NC(=O)COC(=O)c2cc([N+](=O)[O-])ccc2N2CCCC2)c1 was run?
Answer: inactive

Question: For COc1ccccc1NC(=O)N1[C@H](C#N)[C@H](c2ccccc2)[C@H]1CO, which outcome is on record?
Answer: inactive

Question: Which outcome does the source give for OC[C@H]1[C@H](c2ccc(-c3cccnc3)cc2)[C@H]2CN(Cc3ccccn3)CCCCN21 here?
Answer: inactive

Question: For O=C(Nc1nnc(-c2ccccc2F)s1)c1ccccc1F, which outcome is on record?
Answer: inactive

Question: With C[C@H]1CN([C@@H](C)CO)C(=O)Cc2cc(NC(=O)Cc3cn(C)c4ccccc34)ccc2O[C@@H]1CN(C)Cc1ccccc1 as the compound, how does the outcome read?
Answer: inactive

Question: CC(C)NC(=O)N(C)C[C@@H]1Oc2c(NC(=O)c3nc4ccccc4s3)cccc2C(=O)N([C@H](C)CO)C[C@H]1C was tested. Which outcome did it give?
Answer: inactive

Question: Which outcome does the source give for O=C(C[C@H]1CC[C@H]2[C@@H](COC[C@H](O)CN2S(=O)(=O)c2cccc(Cl)c2)O1)Nc1ccccc1 here?
Answer: inactive

Question: For COc1ccc(-c2ccc([C@H]3[C@H]4CN(C(=O)c5ccc6c(c5)OCO6)CCCCN4[C@H]3CO)cc2)cc1, which outcome is on record?
Answer: inactive

Question: For O=C(N/N=C/c1c[nH]c2ccccc12)c1cc2ccccc2o1, which outcome is on record?
Answer: inactive

Question: Which outcome does the source give for COc1cc([N+](=O)[O-])ccc1NC(=O)CN1CCCC1 here?
Answer: inactive

Question: Which outcome does the source give for COCC(=O)Nc1ccc2c(c1)OC[C@H](C)N(C)C[C@@H](C)[C@@H](OC)CN(C)C2=O here?
Answer: inactive

Question: For Cc1ccc(S(=O)(=O)NCCC(=O)Nc2ccc(C)c(Cl)c2)cc1C, which outcome is on record?
Answer: inactive

Question: COc1ccc(-c2cc(=O)oc3cc(OCC(=O)N[C@@H](Cc4c[nH]c5ccccc45)C(=O)O)ccc23)cc1 was tested. Which outcome did it give?
Answer: inactive

Question: C[C@H]1CN([C@@H](C)CO)S(=O)(=O)c2ccc(C3=CCCC3)cc2O[C@H]1CN(C)C(=O)Nc1ccc2c(c1)OCO2 was tested. Which outcome did it give?
Answer: inactive

Question: For O=C(C[C@H]1C[C@@H]2c3cc(NC(=O)Nc4ccc(C(F)(F)F)cc4)ccc3O[C@@H]2[C@@H](CO)O1)NCC1CC1, which outcome is on record?
Answer: inactive

Question: How did the outcome turn out when CC(C)(C)N1C(=O)c2c(C(=O)OCc3ccccc3)[nH]c(-c3ccccc3)c2C1=O was run?
Answer: inactive

Question: Which outcome does the source give for Cc1ccc(S(=O)(=O)Nc2nc3ccccc3s2)cc1[N+](=O)[O-] here?
Answer: inactive

Question: How did the outcome turn out when O=C(N/N=C/c1ccc(Cl)c(Cl)c1)c1ccc2nc[nH]c2c1 was run?
Answer: inactive

Question: For O=C(COc1ccc([N+](=O)[O-])cc1)Nc1cccc(C(=O)Nc2ccccc2C(=O)O)c1, which outcome is on record?
Answer: inactive

Question: Which outcome does the source give for O=C(NCCc1c[nH]c2ccccc12)C(=O)NCC1CCCO1 (stereo unspecified) here?
Answer: inactive

Question: Cc1ccc(NC(=O)O/N=C/c2cccc([N+](=O)[O-])c2)cc1 was tested. Which outcome did it give?
Answer: inactive

Question: With Cc1ccc(S(=O)(=O)N(C)C[C@@H]2Oc3cc(C4=CCCC4)ccc3S(=O)(=O)N([C@@H](C)CO)C[C@@H]2C)cc1 as the compound, how does the outcome read?
Answer: inactive

Question: Which outcome does the source give for CCn1ccnc1CN(C)C(=O)c1ccc2nc(Cc3ccc(OC)cc3)oc2c1 here?
Answer: inactive

Question: For C[C@@H]1CCCCO[C@@H](CN(C)Cc2ccncc2)[C@H](C)CN([C@H](C)CO)C(=O)c2cc(NC(=O)Cc3ccccc3)ccc2O1, which outcome is on record?
Answer: inactive

Question: Which outcome does the source give for C[C@@H]1CN([C@H](C)CO)S(=O)(=O)c2ccc(-c3ccncc3)cc2O[C@@H]1CN(C)C(=O)Nc1ccc(C(F)(F)F)cc1 here?
Answer: inactive

Question: With CC(C)NC(=O)N1C[C@@H]2[C@H](c3ccccc31)[C@H](CO)N2C(=O)c1ccccn1 as the compound, how does the outcome read?
Answer: inactive
